Beta cell apopt: beta cell apoptosis inhibition; INS-1E cytokine-induced death, ATP luminescence, 48 h; percent of positive-control rescue, neutral wells zero; protection from apoptosis, % (test concentration not listed); hit rate 0.8% among 300,000; AID 435005;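 active means Every replicate reaches about 75%, or at least half do and their mean reaches it too, limit read from the data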;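 further: higher means more ATP so stronger rescue from cytokine killing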
697 NFkB inh: lowers PMA/ionomycin-induced NF-kB signal in 697 B cells; inhibition, % at 4 µM; hit rate 0.33% among 330,000; 697 B-cell NF-kB luciferase reporter, 16 h; in the data active means inhibition above about 35%
Jurkat NFkB inh: lowers PMA/ionomycin-induced NF-kB signal in Jurkat cells; PMA/ionomycin-induced NF-kB luciferase reporter, luminescence; inhibition, % at 4 µM; hit rate 0.53% among 330,000; AID 435003; in the data active means inhibition above about 50%
NTR1 ag: NTR1 (human) agonism; activation, % at 20 µM; NTR1-U2OS beta-arrestin-GFP spot imaging, agonist mode; P30989; AID 493036; hit rate 0.17% among 330,000;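 active means activation at or above 40% of the spot to cytoplasm intensity ratio, with at least 20 cells analyzed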
Mdm2 MdmX PPI: inhibitors of human Mdm2/MdmX interaction. inhibition, % at 8 µM. SaOS-2 split-luciferase Mdm2/MdmX complementation, luminescence. AID 485346. O15151+Q00987. hit rate 3% among 330,000;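 active means inhibition of at least 50% at 8 µM in the primary screen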
Bfl-1 A1 inh: inhibitors of the anti-apoptotic protein A1, read as caspase activation | MEF A1-2A-BIM cells, Caspase-Glo 3/7 luminescence, 3 h; percent of clofoctol response, vehicle zero | caspase activation, % (test concentration not listed) | hit rate 0.066% among 330,000;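 active means over half of replicate activation scores above 10%, or exactly half above 10 with the replicate mean above 10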
Mdm2 MdmX conf: human Mdm2/MdmX binding inhibition, confirmed. shares compounds with Mdm2 MdmX PPI. luminescent assay. inhibition, % at 8 µM. hit rate 55% among 10,000. AID 489028; in the data active means inhibition above about 40%
Full FLuc ctr: inhibits full-length luciferase, flagging false Mdm2/MdmX hits. shares compounds with Mdm2 MdmX PPI. SaOS-2 full-length luciferase counterscreen, luminescence. inhibition, % at 8 µM. hit rate 77% among 6,200;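 active means mean inhibition at 8 µM reaching about 37%, which flags the compound as non-specific, limit read from the data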;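 further: p53-null SaOS-2 cells with luciferase driven by a doxycycline-inducible promoter; compound on cells about two nights before reading with doxycycline added after day one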
Of the large screens only hits and unclear results are named; the others gave an inactive call (follow-up assays come after a bar, where shown). Most compounds without a hit are left out; they make up all but 3.8% or so of the library.

Cc1cccc(NC(=O)c2ccc(C(=O)Nc3cccc(C)c3)nc2)c1	Mdm2 MdmX PPI 56 | Mdm2 MdmX conf 52 | Full FLuc ctr 56
Cn1nc(C(F)(F)F)c(-c2ccc(Br)cc2)c1NC(=O)Nc1ccc(F)cc1F	Mdm2 MdmX PPI 90.7 | Mdm2 MdmX conf 50.4 | Full FLuc ctr 39.4
CC(OC(=O)Cc1ccsc1)C(=O)Nc1ccc(C(N)=O)cc1 (centres undefined)	none (no result: Beta cell apopt, Bfl-1 A1 inh)
O=C1/C(=C/c2ccccc2F)SC(=S)N1CC(=O)N1CCCCC1c1cccnc1 (centres undefined)	Mdm2 MdmX PPI 79 | Mdm2 MdmX conf 41 | Full FLuc ctr inactive
COc1ccc(NCC(=O)Nc2cccc(C(F)(F)F)c2)cc1S(=O)(=O)N1CCOCC1	none
CCC(C)c1ccc(NC(=S)NC2CCN(Cc3ccccc3)CC2)cc1 (centres undefined)	Beta cell apopt 111, Mdm2 MdmX PPI 76 | Mdm2 MdmX conf inactive
CCOc1cc(CNCCO)cc(Br)c1OCc1ccccc1Cl	Mdm2 MdmX PPI 68 | Mdm2 MdmX conf inactive
C#CCN(C)Cc1ccccc1	none
CC(NC(=O)COC(=O)c1ccc(Br)o1)c1ccccc1 (centres undefined)	none (no result: Beta cell apopt, Bfl-1 A1 inh)
CC(C)C[C@H](NC(=O)c1[nH]cnc1C(=O)N[C@@H](C)C(=O)OCc1ccccc1)C(=O)OC(C)(C)C	Bfl-1 A1 inh inconclusive
CCOC(=O)C1=C(C)N=c2s/c(=C/c3ccccc3)c(=O)n2C1c1ccc(OC)c(OC)c1 (centres undefined)	none
COc1ccc(NC(=O)CSCC(=O)NCc2ccco2)cc1	none (no result: Beta cell apopt)
O=C(Nc1ccc(Cl)c(Cl)c1)Nc1cc(S(=O)(=O)N2CCOCC2)ccc1N1CCCC1	Mdm2 MdmX PPI 53 | Mdm2 MdmX conf inactive
COc1ccccc1CNC(=S)Nc1ccc2nc(N3CCN(C)CC3)cc(C)c2c1	Mdm2 MdmX PPI 54 | Mdm2 MdmX conf 50 | Full FLuc ctr 61
O=C(Cn1cc(CNC(=O)C2CCCCC2)nn1)Nc1cc(C(F)(F)F)ccc1Cl	none
Cc1ccc(-n2c(SCC(=O)O)nc3c(sc(=S)n3-c3ccc(C)c(C)c3)c2=O)cc1	none (no result: Beta cell apopt)
CCC1CCCCN1CCCNC(=O)c1cn(CC)c2ccc(S(=O)(=O)N3CCc4ccccc4C3)cc2c1=O (centres undefined)	Mdm2 MdmX PPI 90 | Mdm2 MdmX conf 50 | Full FLuc ctr 55
O=C(Nc1nnc(C2CC2)o1)c1ccc(S(=O)(=O)N2CCCc3ccccc32)cc1	Mdm2 MdmX PPI 50 | Mdm2 MdmX conf 44 | Full FLuc ctr 71
COc1cc(CCC(=O)NC2(C)CCS(=O)(=O)C2)cc(OC)c1OC (centres undefined)	none
O=C(N/N=C/c1cccnc1)c1cc(-c2ccc(Br)cc2)nc2ccccc12	Mdm2 MdmX PPI 51.6 | Mdm2 MdmX conf 55.9 | Full FLuc ctr 57.7
CC(C)(CCC(=S)N1CCOCC1)C1CCCCC1	none
CCN(C[C@H]1N[C@@](CC)(C(=O)OC)[C@H]2C(=O)N(Cc3ccccc3)C(=O)[C@@H]12)S(=O)(=O)c1ccc(-c2ccccc2)cc1	Mdm2 MdmX PPI 80 | Mdm2 MdmX conf 79 | Full FLuc ctr inactive
O=C(/C=C/c1cc([N+](=O)[O-])ccc1OC(F)F)Nc1ccc(OC(F)F)cc1	none
CC(C)=CCC12Oc3cc(O)ccc3C1(O)Oc1cc(O)c([C@H]3C=C(C)CC(c4ccc(O)cc4O)[C@H]3C(=O)c3ccc(O)cc3O)c(O)c1C2=O (some centres undefined)	Mdm2 MdmX PPI 68.1 | Mdm2 MdmX conf inactive
COc1ccc2c(c1)C(C)=CC(C)(C)N2S(=O)(=O)c1ccc(NC(C)=O)cc1	Mdm2 MdmX PPI 63 | Mdm2 MdmX conf 54 | Full FLuc ctr 89
CC(=O)c1nn(-c2cccc(Br)c2)cc1C(=O)c1ccc(Br)cc1	Mdm2 MdmX PPI 55.6 | Mdm2 MdmX conf inactive
O=C(Nc1cccnc1)Nc1cc(Cl)cc(Cl)c1	Mdm2 MdmX PPI 50.2 | Mdm2 MdmX conf inactive
COc1ccc(N2CCN(C(CNC(=O)c3cccs3)c3ccco3)CC2)cc1 (centres undefined)	none (no result: Beta cell apopt)
C=Cc1ncc(OC)c2c1[nH]c1ccccc12	Mdm2 MdmX PPI 100 | Mdm2 MdmX conf 59 | Full FLuc ctr inactive
COC(=O)[C@]1(Cc2ccccc2)N[C@H](CN(C)S(=O)(=O)c2ccc(C(C)(C)C)cc2)[C@@H]2C(=O)N(Cc3ccccc3)C(=O)[C@@H]21	none
CC(C)c1ccc(NC(=S)Nc2ccc(OC(F)(F)F)cc2)cc1	none
CCCCN(CCCC)CCNC(=O)c1cn(CC)c2ccc(S(=O)(=O)N3CCc4ccccc4C3)cc2c1=O	Mdm2 MdmX PPI 72 | Mdm2 MdmX conf inactive
Cc1cccc(CS(=O)(=O)c2ncc(Cl)c(C(=O)NCc3ccccc3)n2)c1	Mdm2 MdmX PPI 83.1 | Mdm2 MdmX conf 65.7 | Full FLuc ctr inactive
O=C(CCN=C1NS(=O)(=O)c2ccccc21)OCc1c(F)c(F)c(F)c(F)c1F	none (no result: Beta cell apopt, Bfl-1 A1 inh)
O=C(NC(NCC1CCCO1)C(Cl)(Cl)Cl)c1cccc2ccccc12 (centres undefined)	Mdm2 MdmX PPI 55 | Mdm2 MdmX conf inactive
COc1ccc(S(=O)(=O)N2CCN(CCCOc3ccc(F)cc3)CC2)cc1OC	none
CC(C)N(C(=O)[C@H]1C[C@H](CC(=O)NCC23CC4CC(CC(C4)C2)C3)C(=O)N2CCc3c([nH]c4cc(-c5ccco5)ccc34)[C@]12C)C(C)C	Mdm2 MdmX PPI 70 (no result: Beta cell apopt, Jurkat NFkB inh, Bfl-1 A1 inh) | Mdm2 MdmX conf inactive
COc1ccc(-c2cc(-c3ccc(F)cc3)nc(N3CCN(C)CC3)n2)cc1	Mdm2 MdmX PPI 79 (no result: Beta cell apopt) | Mdm2 MdmX conf inactive
CCN(C(=O)COC(=O)c1cccc(S(=O)(=O)NCc2ccccc2)c1)c1ccccc1	none (no result: Beta cell apopt, Bfl-1 A1 inh)
O=C(OCc1c(-c2ccccc2)ncc2ccccc12)c1ccccc1C(F)(F)F	none
COc1cc2c(cc1OC)C(C)N(C(=O)c1cc3c(C)cc(C)cc3[nH]1)CC2 (centres undefined)	Mdm2 MdmX PPI 67 | Mdm2 MdmX conf 73 | Full FLuc ctr 48
c1ccc(CCn2c3ccccc3c3nnc(SCc4ccc5nonc5c4)nc32)cc1	Mdm2 MdmX PPI 91 | Mdm2 MdmX conf 63 | Full FLuc ctr 44
Cc1nnc(NC(=O)c2nc(S(=O)(=O)Cc3ccccc3)ncc2Cl)s1	Mdm2 MdmX PPI 85.2 (no result: Beta cell apopt, Bfl-1 A1 inh) | Mdm2 MdmX conf inactive
Cc1nn(-c2ccccc2)c(N2CCCC2)c1/C=N/NC(=O)c1cc(-c2ccccc2)nc2ccccc12	Mdm2 MdmX PPI 56.8 | Mdm2 MdmX conf 46.9 | Full FLuc ctr 68.4
COc1cc(CNCc2ccccc2)cc(Cl)c1OC	none
Cc1ccc(-c2nc3c(c(=O)[nH]c(=O)n3Cc3ccccc3)n2C)s1	Mdm2 MdmX PPI 62 | Mdm2 MdmX conf inactive
Cc1ccc(/C=C2\SC(=S)N(CCC(=O)NNC(=O)c3ccc(O)cc3)C2=O)cc1	none
Cc1cccc(NC(=O)Nc2ccc(C#N)cc2)n1	Mdm2 MdmX PPI 78 | Mdm2 MdmX conf 67 | Full FLuc ctr 78
COC(=O)c1cccc(NC(=O)CCNC(=O)c2ccco2)c1	none
O=C(NCc1ccco1)c1cc2cc(Br)ccc2o1	none
O=S(=O)(CCSc1nc2ccccc2s1)c1nc2ccccc2s1	Mdm2 MdmX PPI 99.2 | Mdm2 MdmX conf 83.2 | Full FLuc ctr 54.7
O=C(Nc1nccs1)c1cccc(N2C(=O)c3cccc4c([N+](=O)[O-])ccc(c34)C2=O)c1	Mdm2 MdmX PPI 86.7 | Mdm2 MdmX conf inactive
CCN(CC)c1ccc(-c2sc(Nc3ccccc3)n[n+]2-c2ccc(F)cc2)cc1	none
